PglD DTNB = PglD (C. jejuni) enzyme inhibition; purified PglD enzyme, DTNB colorimetric CoA detection; inhibition, % at 12.5 µM; AID 602405; actives 0.098% (n = 360,000); in the data active = inhibition above about 16%, passing the limit was not always enough
NSD2 HMT inh = inhibitors of human histone methyltransferase NSD2; NSD2 peptide methylation, AlphaScreen, 120 min; actives 0.54% (n = 310,000); AID 743445; inhibition, % at 12.5 µM; in the data active = inhibition above about 50%
C2C12 statin = protects C2C12 myotubes from simvastatin toxicity; actives 0.78% (n = 330,000); AID 602340; ATP luminescence, 48 h; scaled: DMSO 0, geranylgeraniol control 100; rescue of ATP level, % at 7.49 µM;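 active = mean ATP rescue above about 67%, or every replicate alone reaching that limit, limit read from the data, passing the limit was not always enough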;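 also: myotubes were challenged with 10 µM simvastatin during compound exposure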
miR122 inh = miR-122 inhibition in Huh7 cells. Huh7 miR-122 Renilla luciferase sensor, 48 h; neutral wells = 0, positive control = 100. activation (reporter increase), % at 12.5 µM. actives 0.3% (n = 340,000). AID 602342;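 active = mean replicate activation score at least 90 and every replicate individually at or above 90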;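 also: higher luciferase means less miR-122 activity so hits act as miR-122 inhibitors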
The depositor's hits bear a star; · = not tested or not shown; [ ] = remark or other dose. Rows were chosen to be rich in hits. Some 1.2% of all compounds tested hit in one or more screens of this group.

SMILES	PglD DTNB	NSD2 HMT inh	C2C12 statin	miR122 inh
C[C@H](CO)N1C[C@H](C)[C@H](CN(C)C(=O)c2cccnc2)Oc2cc(C#CC3(O)CCCC3)ccc2S1(=O)=O	4	·	-9	-6[16.7 µM]
CCCC(=O)Nc1ccc2c(c1)C(=O)N(C)C[C@@H](OC)[C@H](C)CN(C(=O)c1cnccn1)[C@H](C)CO2	0	·	3	0[16.7 µM]
Cc1ccc(-c2cnc3c(c2)C(=O)N([C@@H](C)CO)C[C@H](C)[C@H](CN(C)S(C)(=O)=O)O3)cc1	·	·	-1	-5[16.7 µM]
CC(C)NC(=O)N(C)C[C@@H]1Oc2ccc(NC(=O)Nc3ccc(F)cc3)cc2CC(=O)N([C@@H](C)CO)C[C@@H]1C	0	·	14	-6[16.7 µM]
Cc1ccccc1S(=O)(=O)N1CC[C@H]2[C@H](CO)Nc3ccc(-c4ccccc4F)cc3[C@H]21	2	·	-22	73[16.7 µM]
CC(=O)c1ccccc1NC(=O)COC(=O)c1cc(C)oc1C	-6	-1	-9	0
COc1ccc(NC(=O)Nc2ccc3c(c2)C(=O)N([C@H](C)CO)C[C@H](C)[C@H](CN(C)S(=O)(=O)c2cn(C)cn2)O3)cc1	-2	·	·	3[16.7 µM]
CC(C)NC(=O)N(C)C[C@@H]1Oc2cc(C3=CCCC3)ccc2S(=O)(=O)N([C@H](C)CO)C[C@H]1C	3	·	12	-2[16.7 µM]
Cc1ccc(C)c(S(=O)(=O)Nc2ccc3scnc3c2)c1	2	3	-17	158*
C=CCn1c(=N)c(C#N)cc2c(=O)n3ccccc3nc21	·	·	94*	-1
Cc1noc(C)c1NC(=O)Nc1ccc2c(c1)C(=O)N([C@@H](C)CO)C[C@@H](C)[C@H](CN(C)S(=O)(=O)c1c(C)noc1C)OCCCC[C@@H](C)O2	-2	·	77*	9[16.7 µM]
C[C@@H]1CN([C@H](C)CO)C(=O)c2cc(NS(=O)(=O)c3ccc(F)cc3)ccc2O[C@@H](C)CCCCO[C@H]1CN(C)CC1CCCCC1	-1	·	-309	-4[16.7 µM]
CCN1CCN(C(=O)c2ccc(CS(=O)(=O)Cc3ccccc3F)o2)CC1	4	4	95*	-5
Cc1c(C(Nc2ccccn2)c2ccc(Cl)cc2)c(=O)n(-c2ccccc2)n1C (configuration not stated)	0	-1	-6	-11
CCOC(=O)c1ccc(NC(=O)N2CCCCC2)cc1	3	-1	137*	3
Cc1ccc(S(=O)(=O)N(C)C[C@H]2Oc3ccc(NC(=O)NC(C)C)cc3C(=O)N([C@H](C)CO)C[C@@H]2C)cc1	1	·	-31	-9[16.7 µM]
O=C(O)CCC(C(=O)O)n1c(O)c(C2=c3ccccc3=NC2=O)sc1=S (configuration not stated)	-4	2	112*	1
CO[C@H]1CN(C)C(=O)c2cc(NC(=O)C3CCC3)ccc2OC[C@@H](C)N(Cc2cccnc2)C[C@H]1C	-1	·	12	·
COc1ccc(CN(C)C[C@H]2Oc3c(NC(=O)NC4CCCCC4)cccc3C(=O)N([C@H](C)CO)C[C@@H]2C)cc1	29	·	-57	255*[16.7 µM]
CCC(CC)C(=O)c1c[nH]c(C(=O)NCC2CCCO2)c1 (configuration not stated)	4	-1	107*	-1
Cc1ccc(O)c(CNc2ccccn2)c1	-2	0	112*	10
COc1ccc(NC(=O)CC2C(=O)NCCN2C(=O)c2ccc(Cl)cc2)cc1 (configuration not stated)	4	-1	101*	0
O=C1C2C(C(=O)N1CCc1ccccc1)C1C=CC2C12CC2 (configuration not stated)	-3	-2	-1	-5
COc1ccc(OC)c(N2CC(O)=C(c3nc4ccccc4s3)C2=N)c1	7	-1	-24	9
CCN1/C(=C/c2ccc3cccc(C)c3[n+]2CC)Sc2ccccc21	-9	45	·	-31
SMILES	PglD DTNB	NSD2 HMT inh	C2C12 statin	miR122 inh
COc1ccccc1NS(=O)(=O)c1cccc(NC(=O)c2ccc3ccccc3n2)c1	2	-1	110*	73
OC(c1cc(Cl)cc(Cl)c1)c1ncc(-c2ccccc2F)[nH]1 (configuration not stated)	7	0	4	150*
CN1C2CCC1/C(=C\c1ccccc1)C(=O)/C2=C\c1ccccc1	1	22	67*	-4
COC(=O)C[C@H]1CC[C@@H]2[C@@H](COc3ccc(NC(=O)c4cccc(F)c4)cc3C(=O)N2C)O1	-1	·	8	3[16.7 µM]
CO[C@H]1CN(C)C(=O)c2cc(NC(C)=O)ccc2OC[C@@H](C)NC[C@@H]1C	19*	·	8	·
O=C(C[C@H]1C=C[C@@H](NC(=O)c2cccc(F)c2)[C@H](CO)O1)NCCN1CCCC1	1	·	6	·
Cc1cc(C)n(C(=O)c2cc3ccccc3c(=O)o2)n1	3	2	93*	3
COc1ccc(C(=O)Nc2cc([N+](=O)[O-])ccc2N2CCN(C)CC2)cc1	·	14	·	·
CC(=O)Nc1ccc2nc(NC(=O)c3ccc([N+](=O)[O-])o3)sc2c1	-1	-1	114*	·

High-throughput results (PubChem BioAssay)
